The source of these data is PubChem BioAssay.

The target of assay [1] is Nuclear receptor coactivator 3 (Homo sapiens) (UniProt Q9Y6Q9). Put plainly: NCOA3 GAL4-fusion reporter inhibition – cell-based, luminescence, quadruplicate, confirmation (AID 588792;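 active = mean inhibition over 43.08%, the solvent-only control mean plus 3 SD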;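 note: 0% = DMSO treated cells and 100% = gossypol at 36 µM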). As to conditions: HEK293 GAL4-SRC3 luciferase reporter, at 3.6 µM, stronger effect = higher value. For orientation: Reporter assays use an easily measured gene product as a stand-in for the process of interest.

The subject of assay [2] is transactivating tegument protein VP16 (Human herpesvirus 1), Gal4-VP16 luciferase reporter. Description: repression of VP16-driven luciferase reporter – cell-based, luminescence, high throughput, counter-screen for SRC3 inhibitor project (AID 588794; in the data active = inhibition above about 30%). As to conditions: mammalian cells, at 3.6 µM, stronger effect = higher value.
In assay [3] the target is Nuclear receptor coactivator 1 (Homo sapiens) (UniProt Q15788). Description: NCOA1 GAL4-fusion reporter inhibition – cell-based, luminescence, quadruplicate, confirmation (AID 588820).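 Note: 0% = DMSO wells and 100% = gossypol 36 µM treated wells.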 As to conditions: HEK293 GAL4-SRC1 luciferase reporter, at 3.6 µM, stronger effect = higher value.
A short description of assay [4]: repression of VP16-driven luciferase reporter – cell-based, luminescence, high throughput, counter-screen for SRC1 inhibitor project (AID 588824; in the data active = inhibition above about 25%). As to conditions: cell-based VP16 transactivation luciferase luminescence; at 3.6 µM; stronger effect = higher value.

Unmarked numbers belong to inactive results. Activity calls are given as the source filed them.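 Rule for the calls, unless noted: active = mean inhibition above 46.68%, the untreated control wells mean plus 3 SD; inactive = the rest.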

Sequence of Nuclear receptor coactivator 3 (Homo sapiens) (Q9Y6Q9 whole entry, looked up, the tested form may be a part): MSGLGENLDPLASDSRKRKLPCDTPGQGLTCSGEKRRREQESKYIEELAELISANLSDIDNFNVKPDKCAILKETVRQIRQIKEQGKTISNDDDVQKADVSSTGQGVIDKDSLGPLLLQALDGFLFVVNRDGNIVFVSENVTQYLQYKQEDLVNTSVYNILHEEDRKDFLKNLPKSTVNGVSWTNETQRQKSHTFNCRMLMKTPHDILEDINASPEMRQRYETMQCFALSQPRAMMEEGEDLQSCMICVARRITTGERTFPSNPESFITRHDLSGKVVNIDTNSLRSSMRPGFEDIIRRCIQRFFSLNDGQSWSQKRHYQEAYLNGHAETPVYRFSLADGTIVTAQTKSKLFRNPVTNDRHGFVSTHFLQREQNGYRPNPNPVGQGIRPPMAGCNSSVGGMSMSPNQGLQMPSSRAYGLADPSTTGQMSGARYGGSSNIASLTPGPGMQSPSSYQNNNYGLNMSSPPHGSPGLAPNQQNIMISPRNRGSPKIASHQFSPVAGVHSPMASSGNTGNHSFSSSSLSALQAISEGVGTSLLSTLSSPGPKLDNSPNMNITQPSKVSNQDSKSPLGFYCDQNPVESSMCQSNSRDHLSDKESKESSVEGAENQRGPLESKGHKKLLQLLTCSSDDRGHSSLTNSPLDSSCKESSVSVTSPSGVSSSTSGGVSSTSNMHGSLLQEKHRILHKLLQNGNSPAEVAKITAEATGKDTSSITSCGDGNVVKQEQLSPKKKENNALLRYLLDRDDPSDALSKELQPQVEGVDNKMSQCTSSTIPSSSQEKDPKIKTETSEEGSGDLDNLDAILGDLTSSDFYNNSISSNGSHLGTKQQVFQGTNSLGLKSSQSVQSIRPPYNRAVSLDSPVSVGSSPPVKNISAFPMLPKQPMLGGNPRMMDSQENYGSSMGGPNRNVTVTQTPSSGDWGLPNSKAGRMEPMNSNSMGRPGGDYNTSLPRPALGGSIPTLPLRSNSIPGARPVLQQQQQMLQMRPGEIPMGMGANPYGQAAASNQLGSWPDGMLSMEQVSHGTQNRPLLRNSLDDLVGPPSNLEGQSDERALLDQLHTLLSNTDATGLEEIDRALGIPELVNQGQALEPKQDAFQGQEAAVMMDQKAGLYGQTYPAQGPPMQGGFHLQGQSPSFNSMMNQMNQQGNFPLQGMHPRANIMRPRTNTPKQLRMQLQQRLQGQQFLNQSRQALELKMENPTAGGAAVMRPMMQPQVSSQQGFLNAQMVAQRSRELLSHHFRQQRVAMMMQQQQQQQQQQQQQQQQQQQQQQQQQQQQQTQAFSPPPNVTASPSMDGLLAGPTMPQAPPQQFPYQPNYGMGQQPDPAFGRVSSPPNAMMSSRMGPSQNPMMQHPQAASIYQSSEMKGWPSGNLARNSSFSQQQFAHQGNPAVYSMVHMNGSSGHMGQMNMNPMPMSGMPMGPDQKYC
Sequence of Nuclear receptor coactivator 1 (Homo sapiens) (Q15788 whole entry, looked up, the tested form may be a part): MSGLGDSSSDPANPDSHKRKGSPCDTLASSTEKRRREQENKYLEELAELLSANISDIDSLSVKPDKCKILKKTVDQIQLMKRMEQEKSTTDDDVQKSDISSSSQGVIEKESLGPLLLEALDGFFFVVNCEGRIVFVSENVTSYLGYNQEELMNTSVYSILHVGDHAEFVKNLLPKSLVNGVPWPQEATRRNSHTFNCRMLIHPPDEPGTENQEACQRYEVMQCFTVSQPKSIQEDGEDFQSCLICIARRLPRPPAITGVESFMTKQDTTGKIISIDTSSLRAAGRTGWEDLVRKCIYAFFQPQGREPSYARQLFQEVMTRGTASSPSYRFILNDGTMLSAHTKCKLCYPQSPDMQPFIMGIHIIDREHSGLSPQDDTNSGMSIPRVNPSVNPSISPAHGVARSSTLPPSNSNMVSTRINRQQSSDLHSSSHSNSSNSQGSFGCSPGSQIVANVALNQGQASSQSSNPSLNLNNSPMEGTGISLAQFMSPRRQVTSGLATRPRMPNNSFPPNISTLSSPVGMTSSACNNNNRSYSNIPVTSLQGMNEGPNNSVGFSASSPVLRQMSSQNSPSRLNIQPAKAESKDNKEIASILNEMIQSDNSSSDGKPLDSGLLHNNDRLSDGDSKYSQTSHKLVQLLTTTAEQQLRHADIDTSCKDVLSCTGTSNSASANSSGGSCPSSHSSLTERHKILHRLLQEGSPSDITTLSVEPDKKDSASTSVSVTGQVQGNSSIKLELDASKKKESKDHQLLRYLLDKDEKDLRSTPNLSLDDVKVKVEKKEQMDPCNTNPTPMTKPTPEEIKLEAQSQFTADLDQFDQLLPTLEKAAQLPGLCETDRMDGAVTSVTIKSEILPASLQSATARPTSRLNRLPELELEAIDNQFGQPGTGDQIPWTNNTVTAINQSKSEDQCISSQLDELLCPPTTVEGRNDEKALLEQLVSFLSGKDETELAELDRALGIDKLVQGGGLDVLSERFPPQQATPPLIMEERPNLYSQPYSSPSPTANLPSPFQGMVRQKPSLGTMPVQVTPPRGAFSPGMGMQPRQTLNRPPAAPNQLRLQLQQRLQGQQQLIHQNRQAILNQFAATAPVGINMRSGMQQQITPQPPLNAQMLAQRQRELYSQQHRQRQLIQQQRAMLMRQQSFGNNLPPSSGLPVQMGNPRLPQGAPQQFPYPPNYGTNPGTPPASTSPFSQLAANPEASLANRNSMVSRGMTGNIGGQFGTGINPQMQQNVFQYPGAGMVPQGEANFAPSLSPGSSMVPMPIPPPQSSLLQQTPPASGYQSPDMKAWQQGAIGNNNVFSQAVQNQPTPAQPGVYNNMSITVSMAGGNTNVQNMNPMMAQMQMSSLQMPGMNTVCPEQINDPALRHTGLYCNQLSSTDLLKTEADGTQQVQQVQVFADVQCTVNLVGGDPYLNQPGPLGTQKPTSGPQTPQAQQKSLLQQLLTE

By inhibition is commonly meant the change of the read-out against control, counted positive when it falls. On to `O=C(NC(=S)Nc1ccc(N2CCN(C(=O)c3ccccc3)CC2)cc1)c1cccs1`, for which the inhibition was 25.8% in assay [1], 23.8% in assay [2], 16% in assay [3] and 14.3% in assay [4].

For the compound `NC(=S)N/N=C1\CCSc2ccc(Cl)cc21`, the inhibition in assay [1] is 39.3%; in assay [2] it was 22.9%; in assay [3], 6.53%; in assay [4], 16.1%.

For the compound `CCCCCCCCCCCCCCCC[n+]1cccc2ccccc21`, the inhibition in assay [1] is 44.9% (active); in assay [2], 69.2% (active); in assay [3] it was 39.9%; in assay [4], 76% (active).

On to `COc1ccc(-c2csc3ncnc(NCCCO)c23)cc1`, for which the inhibition in assay [1] was 66.3% (active); in assay [2] it was 46.3% (active); in assay [3] it was 50.2% (active); in assay [4] it was 49.8% (active).

Consider `CCN(CC)CCNC(=O)c1ccc2c(c1NCCO)C(=O)c1ccccc1C2=O`, for which the inhibition in assay [1] was -15.3%; in assay [2], -1.86%; in assay [3], -19.2%; in assay [4], -8.97%.
